Compounds with a hit are over-represented: about 15% of the library has one in this group of screens.
12-LOX inh = blocks human arachidonate 12S-lipoxygenase. Potency, µM (top dose mostly 108 µM), most hits filed as inhibitors. 580,000 tested, 1.1% active. P18054. purified 12hLO, xylenol orange hydroperoxide absorbance
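Purified human 12hLO (150 nM final) in 25 mM Hepes, 0.01% Triton X-100, pH 7.0 was preincubated 15 min at room temperature with compound. Then 40 uM arachidonic acid was added, 30 min. Hydroperoxide was read by Fe-XO absorbance ratio 573/405 nm.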
RORg inh = inhibitors of mouse ROR gamma transcriptional activity; 310,000 tested, 5.4% active; P51450; Drosophila S2 Gal4-RORgamma UAS-luciferase reporter, 20 h; Potency, µM (titrated, usually from 53.6 µM), actives largely listed as inhibitors; AID 2551; note: nearly all actives have a fitted effect of over 60% in size
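Stably transfected Drosophila Schneider cells are the test system, with ROR gamma fused to Gal4 and luciferase under UAS control; luminescence is read after 20 hr of 700 uM copper sulfate induction at ambient temperature.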
DT40 TDP1 no CPT = qHTS for Inhibitors of human tyrosyl-DNA phosphodiesterase 1 (TDP1): qHTS in cells in absence of CPT; 420,000 tested, 15% active; Potency, µM (series often up to 46.2 µM), most hits filed as inhibitors; DT40 Tdp1-/- hTDP1 cells, no CPT, ATP luminescence, 48 h; note: nearly all actives have a fitted effect of over 55% in size
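No-CPT arm: Tdp1-/-;hTDP1 DT40 cells (400/well) plus compounds, incubated ≥48 hr at 37 °C. Readout CellTiter-Glo luminescence.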
Gal4-VP16 FLuc = counter-screen for ROR gamma inhibitors: Gal4-VP16 reporter | Potency, µM (top dose mostly 53.6 µM), actives largely listed as inhibitors | 310,000 tested, 3.5% active | Drosophila S2 Gal4-VP16 UAS-luciferase, luminescence, 20 h;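 note: Gal4-VP16 expression switched on by copper sulfate through the metallothionein promoter; nearly all actives have a fitted effect of over 50% in size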
ELG1 repair inh = blocks ELG1-dependent DNA repair in HEK293T cells; HEK293T ELG1-luciferase reporter, luminescence, 16 h; DNA damage induced by 5-fluorouridine; Potency, µM (series often up to 46.1 µM), hits mostly inhibitors; 330,000 tested, 2.3% active; note: nearly all actives have a fitted effect of over 55% in size
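5-Fluorouridine DNA damage + compound/DMSO, 2,000 cells/well, 16 h, 37 °C/5% CO2. ONE-Glo, 30 min RT, luminescence. Readout = decrease in reporter signal.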
TDP1 cell CPT = growth inhibition of DT40 Tdp1-/-;hTDP1 cells with camptothecin (screen for TDP1 inhibitors); chicken DT40 Tdp1-/-;hTDP1 cells + 20 nM CPT, ATP luminescence, 48 h; 420,000 tested, 12% active; Potency, µM (series often up to 46.2 µM), actives largely listed as inhibitors; note: nearly all actives have a fitted effect of over 55% in size
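Chicken DT40 Tdp1-/- cells complemented with human TDP1, 400 cells/well, exposed to compounds plus 20 nM camptothecin for at least 48 h at 37 C; viability read as ATP content by CellTiter-Glo luminescence.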
ELG1 FLuc counter = luciferase inhibition in cell-free luciferin readout for ELG1 hits; shares compounds with ELG1 repair inh; cell-free firefly luciferase luminescence counter-screen, ViewLux; Potency, µM (series often up to 46.1 µM), hits mostly inhibitors; 350 tested, 3% active
ELG1-Luc inh = confirmation of human ELG1-dependent DNA repair inhibitors. shares compounds with ELG1 repair inh. HEK293T ELG1-luciferase levels, luminescence; cells co-treated with 5-fluorouridine. Potency, µM (highest dose often 46.1 µM), usual class: inhibitors. 670 tested, 68% active; note: nearly all actives have a fitted effect of over 55% in size
ELG1-Luc MMS = confirmation of human ELG1 repair inhibitors, MMS stimulated | 670 tested, 53% active | HEK293T luciferase-tagged ELG1 level, MMS stimulated | shares compounds with ELG1 repair inh | Potency, µM (doses to about 46.1 µM), actives largely listed as inhibitors; note: nearly all actives have a fitted effect of over 60% in size
ELG1 5FU viab = confirmation of ELG1 repair inhibitors: viability with 5FU; shares compounds with ELG1 repair inh; cell viability with 5-FU, ELG1-dependent repair; Potency, µM (top dose mostly 46.1 µM), usual class: cytotoxic; 670 tested, under 10 active; AID 624250;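 note: ELG1-luc HEK293T cells cotreated with 5-fluorouridine at 10 µM final; viability measured 16 h after compound addition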
ELG1 MMS viab = confirmation of ELG1 repair inhibitors: viability with MMS; Potency, µM (highest dose often 46.1 µM), most hits filed as cytotoxic; 670 tested, 33% active; Cell viability with MMS, ELG1-dependent DNA repair; shares compounds with ELG1 repair inh; AID 624251;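 note: ELG1-luc HEK293T cells co-treated with 10 µM MMS; viability read 16 h after compound addition; nearly all actives have a fitted effect of over 60% in size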
Cell viab unstim = affects unstimulated cell viability, ELG1 hit counter-screen. shares compounds with ELG1 repair inh. cell viability counter-screen, unstimulated, luminescence. Potency, µM (top dose mostly 45.9 µM), usual class: cytotoxic. 900 tested, 8% active;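 note: compound exposure lasted 16 hours before reading; nearly all actives have a fitted effect of over 55% in size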
FLuc enzyme = firefly luciferase inhibition counter-screen; shares compounds with ELG1 repair inh; purified firefly luciferase, luminescence counter-screen; Potency, µM (top dose mostly 57.5 µM), actives largely listed as inhibitors; 350 tested, 10% active
A number is an active result; [ ] = another dose, or the depositor's remark. Calls come from the whole dose curve; as a rule, active = well fitted curve in the direction sought with a large enough effect; inconclusive = small, poorly fitted or top-dose-only effect, or another doubt; inactive = no such curve, though single readings can be large; an effect the other way counts as inactive or inconclusive.

Results for CCOC(=O)N1CCN(C(=O)CSCC(=O)Nc2nc(-c3ccccc3)cs2)CC1 ?
12-LOX inh: inactive; RORg inh: inconclusive; DT40 TDP1 no CPT: inconclusive; Gal4-VP16 FLuc: inactive; ELG1 repair inh: inconclusive; TDP1 cell CPT: 21µM; ELG1 FLuc counter: inactive; Cell viab unstim: inactive; FLuc enzyme: inactive

Results for Nc1ccccc1NC(=O)c1ccc(CNC(=O)OCc2cccnc2)cc1 ?
12-LOX inh: inactive; RORg inh: inactive; Gal4-VP16 FLuc: inactive; ELG1 FLuc counter: inactive; Cell viab unstim: inconclusive; FLuc enzyme: inactive

Results for Cc1ccc(S(=O)(=O)N2CCC(C(=O)NCc3csc(-c4ccccc4)n3)CC2)cc1C ?
12-LOX inh: inactive

What do the screens show for `O=C(CSCC(=O)N1CCN(c2ccccc2)CC1)Nc1nc(-c2ccc(Cl)s2)cs1`?
12-LOX inh: inactive; RORg inh: inconclusive; DT40 TDP1 no CPT: inconclusive; Gal4-VP16 FLuc: inactive; ELG1 repair inh: inconclusive; TDP1 cell CPT: inconclusive; ELG1 FLuc counter: inactive; Cell viab unstim: inconclusive; FLuc enzyme: inactive

What do the screens show for `CN(C(=O)c1sc2nc(N3CCOCC3)c3c(c2c1N)CCCC3)c1ccccc1`?
12-LOX inh: inconclusive; RORg inh: inactive; DT40 TDP1 no CPT: 23µM; Gal4-VP16 FLuc: inactive; ELG1 repair inh: 13µM; TDP1 cell CPT: inconclusive; ELG1 FLuc counter: inactive; ELG1-Luc inh: 16µM; ELG1-Luc MMS: 22µM; ELG1 5FU viab: inconclusive; ELG1 MMS viab: inactive; Cell viab unstim: inactive; FLuc enzyme: inactive

How did CCc1ccc(-c2nc(CN3CCC(C(=O)N4CCN(c5ccccn5)CC4)CC3)c(C)o2)cc1 do in these assays?
12-LOX inh: inactive; RORg inh: inactive; DT40 TDP1 no CPT: 18µM; Gal4-VP16 FLuc: inactive; ELG1 repair inh: 4.1µM; TDP1 cell CPT: 23µM; ELG1-Luc inh: 7.1µM; ELG1-Luc MMS: 7.9µM; ELG1 5FU viab: inactive; ELG1 MMS viab: 7.9µM; Cell viab unstim: inconclusive

What do the screens show for `Cc1cc2nc(C)c(=O)n(CCC(=O)NCCN3CCN(c4cccc(Cl)c4)CC3)c2cc1C`?
12-LOX inh: inactive

What do the screens show for `Cc1ccc(-c2cc(C(=O)Nc3ccc(S(=O)(=O)N4CCCCC4C)cc3)no2)cc1F` (stereo not drawn)?
12-LOX inh: inactive

What do the screens show for `CC(=O)c1cc2c(cc1NC(=O)CSc1nc3ccccc3o1)OCO2`?
12-LOX inh: inactive; RORg inh: inconclusive; DT40 TDP1 no CPT: inactive; Gal4-VP16 FLuc: inactive; ELG1 repair inh: inconclusive; TDP1 cell CPT: inactive; ELG1 FLuc counter: inactive; Cell viab unstim: inactive; FLuc enzyme: inactive

How did CCn1c(=S)[nH]c2ccccc21 do in these assays?
12-LOX inh: inactive; RORg inh: inconclusive; DT40 TDP1 no CPT: inactive; Gal4-VP16 FLuc: inconclusive; ELG1 repair inh: inconclusive; TDP1 cell CPT: inactive

Results for Cc1ccc(-c2noc(-c3cccn3CC(=O)N3CCC(C)CC3)n2)cc1 ?
12-LOX inh: inactive

What do the screens show for `COC(=O)c1ccc(CN2CCC(Oc3ccc(C(=O)N4CCCCC4)cc3)CC2)cc1`?
12-LOX inh: inactive; DT40 TDP1 no CPT: inconclusive; TDP1 cell CPT: inconclusive

How did COCCn1c(C)cc(C(=O)COC(=O)c2cccnc2SC)c1C do in these assays?
12-LOX inh: inconclusive; DT40 TDP1 no CPT: 16µM; ELG1 repair inh: inconclusive; TDP1 cell CPT: inconclusive; ELG1 FLuc counter: inactive; Cell viab unstim: inconclusive; FLuc enzyme: 0.52µM

What do the screens show for `Cc1ccc2cc(CN(CC3CCCO3)C(=S)Nc3ccccc3)c(=O)[nH]c2c1C` (stereo not drawn)?
12-LOX inh: inactive; RORg inh: inactive; DT40 TDP1 no CPT: 2.6µM; Gal4-VP16 FLuc: inactive; ELG1 repair inh: 4.6µM; TDP1 cell CPT: 2.9µM; ELG1-Luc inh: 4µM; ELG1-Luc MMS: inconclusive; ELG1 5FU viab: inconclusive; ELG1 MMS viab: inactive; Cell viab unstim: inconclusive

Results for COC(=O)c1[nH]c2ccc(F)cc2c1NC(=O)CCN1CCCC(C)(C)C1 ?
12-LOX inh: inactive

What do the screens show for `Cc1ccc(-c2nc(NC(=O)c3cc(C(C)(C)C)nn3C)sc2C)cc1Cl`?
12-LOX inh: inconclusive; RORg inh: inactive; DT40 TDP1 no CPT: inconclusive; Gal4-VP16 FLuc: inactive; ELG1 repair inh: 4.6µM; TDP1 cell CPT: inconclusive; ELG1-Luc inh: inconclusive; ELG1-Luc MMS: inactive; ELG1 5FU viab: inactive; ELG1 MMS viab: inconclusive; Cell viab unstim: inconclusive

What do the screens show for `O=C(CSc1ccc2nnc(-c3cccc(F)c3)n2n1)N1CCCc2ccccc21`?
12-LOX inh: inactive; RORg inh: inactive; DT40 TDP1 no CPT: 18µM; Gal4-VP16 FLuc: inactive; ELG1 repair inh: 12µM; TDP1 cell CPT: inconclusive; ELG1 FLuc counter: inactive; ELG1-Luc inh: 14µM; ELG1-Luc MMS: inconclusive; ELG1 5FU viab: inactive; ELG1 MMS viab: inactive; Cell viab unstim: inactive; FLuc enzyme: inactive

How did CCCC(=O)Oc1ccc2[nH]c(C(=O)c3cc4ccccc4[nH]3)cc2c1 do in these assays?
DT40 TDP1 no CPT: inconclusive; TDP1 cell CPT: inconclusive; Cell viab unstim: inactive

Screens from PubChem.
